These results are taken from PubChem BioAssay (EPA / NIEHS).

Read-out in test [1]: Tumor necrosis factor (Homo sapiens) (UniProt P01375)
Briefly: BSK_BT_xTNFa: BioMAP Diversity Plus: BT Assay for Tumor necrosis factor alpha (TNF-alpha) Biomarker Activity (AID 2284230). The following applies: primary human B cells with PBMC. A digest of the protocol: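 B cells with PBMC in co-culture, dosed and sampled at 24 h; secreted TNF-alpha measured by Luminex xMAP bead assay. Activity fitted in the gain direction against DMSO as negative control and baseline.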

Read-out in test [2]: Vascular cell adhesion molecule 1 (VCAM1), VCAM1 (gene 7412)
Briefly: BSK_MyoF_VCAM1: BioMAP Diversity Plus: MyoF Assay for Vascular cell adhesion molecule 1 (VCAM1) Biomarker Activity (AID 2284231). The following applies: primary human lung fibroblasts. A digest of the protocol: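 Primary human lung fibroblasts (BioMAP MyoF system) dosed with chemical, VCAM-1 measured by ELISA 24 hours later. Fitted in the positive direction against DMSO; parallel SRB staining assessed cytotoxicity.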

Read-out in test [3]: Collagen I, COL1A1 (gene 1277)
Put plainly: BSK_MyoF_CollagenI: BioMAP Diversity Plus: MyoF Assay for Collagen I Biomarker Activity (AID 2284238). The following applies: primary human lung fibroblasts. An outline of the steps:
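Primary human lung fibroblasts (MyoF system) treated 24 h; Collagen I quantified by ELISA and fitted in positive direction against DMSO. Parallel SRB total-protein staining assessed overt cytotoxicity.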

Read-out in test [4]: Collagen III, COL3A1 (gene 1281)
Briefly: BSK_MyoF_CollagenIII: BioMAP Diversity Plus: MyoF Assay for Collagen III Biomarker Activity (AID 2284239). The following applies: primary human lung fibroblasts. A digest of the protocol:
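Primary human lung fibroblasts (BioMAP MyoF system) exposed 24 h. Collagen III measured by ELISA; positive-direction fit relative to DMSO.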

Read-out in test [5]: Interleukin 17F (IL17F), IL17F (gene 112744)
Briefly: BSK_BT_xIL17F: BioMAP Diversity Plus: BT Assay for Interleukin 17F (IL17F) Biomarker Activity (AID 2284243). The following applies: primary human B cells with PBMC. A digest of the protocol:
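Human PBMC co-cultured with B cells, compound exposure 24 h; secreted IL-17F quantified by Luminex xMAP, referenced to DMSO control. PBMC viability measured in parallel by Alamar Blue reduction.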

Read-out in test [6]: Actin alpha 1 (ACTA1), ACTA1 (gene 58)
Briefly: BSK_MyoF_ACTA1: BioMAP Diversity Plus: MyoF Assay for Actin alpha 1 (ACTA1) Biomarker Activity (AID 2284244). The following applies: primary human lung fibroblasts. An outline of the steps:
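ELISA read-out of a-SMA in primary human lung fibroblast cultures, 24 h post-dosing. Activity scored in the positive direction versus DMSO baseline.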

Read-out in test [7]: Interleukin 2 (IL2), IL2 (gene 3558)
Briefly: BSK_BT_xIL2: BioMAP Diversity Plus: BT Assay for Interleukin 2 (IL2) Biomarker Activity (AID 2284245). The following applies: primary human B cells with PBMC. A digest of the protocol: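 Readout: supernatant IL-2 via Luminex xMAP after 24 h chemical dosing of a B cell/PBMC primary human co-culture. DMSO serves as negative control and baseline; increases in signal were fitted.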

Read-out in test [8]: Basic fibroblast growth factor (bFGF), FGF2 (gene 2247)
Put plainly: BSK_MyoF_bFGF: BioMAP Diversity Plus: MyoF Assay for Basic fibroblast growth factor (bFGF) Biomarker Activity (AID 2284246). The following applies: primary human lung fibroblasts. An outline of the steps: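 Primary human lung fibroblast culture, 24 h compound exposure; ELISA read-out of bFGF. Positive-direction fit vs DMSO baseline. Cytotoxicity: SRB stain (0.1% SRB, 10% TCA fixation, 560 nm) in parallel wells.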

Read-out in test [9]: Collagen IV, COL4A1 (gene 1282)
Briefly: BSK_MyoF_CollagenIV: BioMAP Diversity Plus: MyoF Assay for Collagen IV Biomarker Activity (AID 2284247). The following applies: primary human lung fibroblasts. A digest of the protocol:
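ELISA read-out of Collagen IV in lung fibroblast cultures, 24 h post-dosing; gain of signal relative to DMSO vehicle baseline defines activity.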

The nature of test [10]: CCTE_Mundy_HCI_hNP1_CellTiter: CCTE's Cell Titer-Glo 2 Assay in human neuroprogenitor cells for Viability, Mundy Lab (AID 2284241; active means hit-call score of the fitted dose curve at least 0.9, where 1 is the maximum). A digest of the protocol:
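Human neural progenitor cells (hNP1, WA09-derived) were plated on poly-L-ornithine/laminin and grown 40 to 44 hours at 37 °C, 5% CO2 before chemical addition. Twenty-four hours later, ATP was measured by CellTiter-Glo luminescence; loss of signal versus DMSO indicates reduced viability.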
In general terms: In ATP-based viability assays light output follows the ATP content of the culture.

Where “and” joins values, the source holds several entries; their conditions need not be identical. Identical values can stand only once. Inconclusive results are not listed. A structure can be active in one record and inactive in another. Calls of active or inactive are those of the source. How the source made its calls, unless noted: active means hit-call score of the fitted dose curve at least 0.9, where 1 is the maximum; inactive means score below 0.9.

Sequence of Tumor necrosis factor (Homo sapiens) (P01375 whole entry, looked up): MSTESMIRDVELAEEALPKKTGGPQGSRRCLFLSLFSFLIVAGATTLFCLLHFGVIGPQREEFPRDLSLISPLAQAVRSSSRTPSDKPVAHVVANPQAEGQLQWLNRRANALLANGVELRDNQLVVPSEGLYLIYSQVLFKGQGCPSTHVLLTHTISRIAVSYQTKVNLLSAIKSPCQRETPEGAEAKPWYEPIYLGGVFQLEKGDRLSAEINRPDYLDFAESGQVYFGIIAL

`CCN(CC)c1ccc(C=O)c(O)c1`: the outcome in test [1], in test [2], in test [3], in [4], in test [5] and in [6] was inactive. Besides, the outcome in [7] and in [8] was inactive.

`O=C=NCc1cccc(CN=C=O)c1`: the result in [1], in test [2], in test [3], in [4], in test [5] and in [6] was inactive. In addition, the result in [7] and in [8] was inactive.

With `NC(=O)C(F)(F)C(F)(F)C(F)(F)C(F)(F)C(N)=O`, in test [1], the AC50 is 221 nM (active). The outcome in test [1], in test [2], in test [3], in test [4], in test [5] and in test [6] was inactive. For the same compound, the result in test [7] and in [8] was inactive.

With `C=C(C)C(=O)OCC(F)(F)C(F)(F)C(F)(F)C(F)F`, the outcome in test [1], in test [2], in [3], in [4], in test [5] and in [6] was inactive. For the same compound, the result in [7], in test [8] and in [9] was inactive. In addition, the values for the concentration at half-maximal activity (AC50) in [5] and in [6] were 22.9 µM (active) and 14.4 µM (active), respectively.

In the case of `C=CC(=O)OCCC(F)(F)C(F)(F)C(F)(F)C(F)(F)F`, the AC50 is 38.4 µM (active) and 30 µM (active) in [1]; 21 µM (active) in [2]; 20.1 µM (active) and 14.3 µM (active) in [5]; 46.6 µM (active) and 48 µM (active) in test [7]. The outcome in [2], in test [3], in test [4], in test [6] and in test [8] was inactive.

For the compound `OCCCC(F)(F)C(F)(F)C(F)(F)C(F)(F)C(F)(F)C(F)(F)C(F)(F)C(F)(F)F`, the AC50 in test [1] is 37.1 µM (active) and 37 µM (active); in [2], 12.8 µM (active) and 9.88 µM (active); in [3] it was 13 µM (active) and 10.9 µM (active); in test [4] it was 13.5 µM (active) and 12.2 µM (active); in test [5] it was 22.4 µM (active) and 19.1 µM (active); in test [6], 10.3 µM (active) and 10.6 µM (active). Besides, the AC50 was 43.4 µM (active) and 46.9 µM (active) in test [7]; 10.1 µM (active) and 9.64 µM (active) in test [8]. The compound was called inactive in test [10].

For `Nc1cc([N+](=O)[O-])cc(Cl)c1O`, the result in test [1], in test [2], in [3], in test [4], in test [5] and in test [6] was inactive. Further, the result in test [7] and in test [8] was inactive.

For `OCC(O)CC(F)(F)C(F)(F)C(F)(F)C(F)(F)F` (stereo not drawn), the concentration at half-maximal activity (AC50) in [1] is 153 nM (active). Further, the result in test [1], in test [2], in [3], in test [4], in test [5] and in test [6] was inactive. In addition, the result in test [7] and in [8] was inactive.

Consider `O=C(O)CCC(F)(F)C(F)(F)C(F)(F)C(F)(F)C(F)(F)C(F)(F)C(F)(F)F`, for which the outcome in test [1], in test [2], in [3], in [4], in test [10] and in test [5] was inactive. The outcome in test [6], in [7] and in [8] was inactive. Moreover, the concentration at half-maximal activity (AC50) in test [7] is 2.38 µM (active).

For `NC(=O)C(F)(F)C(F)(F)C(F)(F)C(F)(F)C(F)(F)C(F)(F)C(F)(F)F`, the result in test [1], in test [2], in test [3], in [4], in test [10] and in test [5] was inactive. The result in [6], in test [7], in test [8] and in test [9] was inactive. Moreover, the AC50 in test [7] was 30 µM (active).

As to `O=C(O)CCC(F)(F)C(F)(F)C(F)(F)F`, the result in test [1], in test [2], in [3], in test [4], in [10] and in test [5] was inactive. Further, the outcome in test [6], in test [7] and in test [8] was inactive.

For the compound `O=S(=O)(Cl)C(F)(F)C(F)(F)C(F)(F)C(F)(F)C(F)(F)C(F)(F)C(F)(F)C(F)(F)F`, the AC50 in test [1] was 15900 nM (active); in [4], 30 µM (active) and 41.1 µM (active). The result in test [1], in test [2], in test [3], in test [5], in [6] and in [7] was inactive. The outcome in test [8] was inactive.

As to `Cc1ccc(O)c(-n2nc3ccccc3n2)c1`, the outcome in [1], in [2], in [3], in [4], in test [5] and in [6] was inactive. Further, the outcome in [7] and in test [8] was inactive.

Take `COC(F)(C(F)F)C(F)(F)F` (stereo not drawn): the result in test [1], in [2], in [3], in test [4], in test [5] and in test [6] was inactive. The outcome in test [7], in test [8] and in [9] was inactive. Moreover, the AC50 in test [6] is 0.556 µM (active).

Turning to `OCC(F)(F)C(F)(F)C(F)(F)C(F)(F)C(F)(F)C(F)(F)C(F)(F)C(F)(F)CO`, the AC50 in test [1] is 45.6 µM (active) and 54 µM (active); in [2], 47.9 µM (active) and 45.4 µM (active); in test [3], 40.4 µM (active); in test [4] it was 37.1 µM (active) and 45.7 µM (active); in test [5] it was 53.8 µM (active) and 38.5 µM (active); in test [6] it was 44.9 µM (active) and 42.5 µM (active). Further, the AC50 in [7] is 54.7 µM (active) and 46.9 µM (active); in test [8], 54.4 µM (active). The result in test [3] and in test [8] was inactive.

The term AC50 denotes the concentration at which the activity in the assay is half-maximal.
